# Experimental data taken from ChEMBL document CHEMBL3988442, “University of Dundee, Small-Polar-MMV Screening Library” (2021).
# Among all 67,000 compounds or so, about 300 (0.45%) showed an effect of 50% or more. What follows is part of a selection rich in strong results, with near analogues and random picks from the rest.
# Biological target: Polyketide synthase Pks13 (Mycobacterium tuberculosis (strain ATCC 25618 / H37Rv)) (UniProt I6X8D2)
# Assay: Mycobacterium tuberculosis Polyketide synthase 13 Thioesterase (PKS13)
# Type: functional
# Set-up: scale not given: in the data most compounds retested in dose-response had high values
# Conditions: 30 µM
# Polyketide synthase Pks13 (Mycobacterium tuberculosis (strain ATCC 25618 / H37Rv)), sequence (I6X8D2 whole entry): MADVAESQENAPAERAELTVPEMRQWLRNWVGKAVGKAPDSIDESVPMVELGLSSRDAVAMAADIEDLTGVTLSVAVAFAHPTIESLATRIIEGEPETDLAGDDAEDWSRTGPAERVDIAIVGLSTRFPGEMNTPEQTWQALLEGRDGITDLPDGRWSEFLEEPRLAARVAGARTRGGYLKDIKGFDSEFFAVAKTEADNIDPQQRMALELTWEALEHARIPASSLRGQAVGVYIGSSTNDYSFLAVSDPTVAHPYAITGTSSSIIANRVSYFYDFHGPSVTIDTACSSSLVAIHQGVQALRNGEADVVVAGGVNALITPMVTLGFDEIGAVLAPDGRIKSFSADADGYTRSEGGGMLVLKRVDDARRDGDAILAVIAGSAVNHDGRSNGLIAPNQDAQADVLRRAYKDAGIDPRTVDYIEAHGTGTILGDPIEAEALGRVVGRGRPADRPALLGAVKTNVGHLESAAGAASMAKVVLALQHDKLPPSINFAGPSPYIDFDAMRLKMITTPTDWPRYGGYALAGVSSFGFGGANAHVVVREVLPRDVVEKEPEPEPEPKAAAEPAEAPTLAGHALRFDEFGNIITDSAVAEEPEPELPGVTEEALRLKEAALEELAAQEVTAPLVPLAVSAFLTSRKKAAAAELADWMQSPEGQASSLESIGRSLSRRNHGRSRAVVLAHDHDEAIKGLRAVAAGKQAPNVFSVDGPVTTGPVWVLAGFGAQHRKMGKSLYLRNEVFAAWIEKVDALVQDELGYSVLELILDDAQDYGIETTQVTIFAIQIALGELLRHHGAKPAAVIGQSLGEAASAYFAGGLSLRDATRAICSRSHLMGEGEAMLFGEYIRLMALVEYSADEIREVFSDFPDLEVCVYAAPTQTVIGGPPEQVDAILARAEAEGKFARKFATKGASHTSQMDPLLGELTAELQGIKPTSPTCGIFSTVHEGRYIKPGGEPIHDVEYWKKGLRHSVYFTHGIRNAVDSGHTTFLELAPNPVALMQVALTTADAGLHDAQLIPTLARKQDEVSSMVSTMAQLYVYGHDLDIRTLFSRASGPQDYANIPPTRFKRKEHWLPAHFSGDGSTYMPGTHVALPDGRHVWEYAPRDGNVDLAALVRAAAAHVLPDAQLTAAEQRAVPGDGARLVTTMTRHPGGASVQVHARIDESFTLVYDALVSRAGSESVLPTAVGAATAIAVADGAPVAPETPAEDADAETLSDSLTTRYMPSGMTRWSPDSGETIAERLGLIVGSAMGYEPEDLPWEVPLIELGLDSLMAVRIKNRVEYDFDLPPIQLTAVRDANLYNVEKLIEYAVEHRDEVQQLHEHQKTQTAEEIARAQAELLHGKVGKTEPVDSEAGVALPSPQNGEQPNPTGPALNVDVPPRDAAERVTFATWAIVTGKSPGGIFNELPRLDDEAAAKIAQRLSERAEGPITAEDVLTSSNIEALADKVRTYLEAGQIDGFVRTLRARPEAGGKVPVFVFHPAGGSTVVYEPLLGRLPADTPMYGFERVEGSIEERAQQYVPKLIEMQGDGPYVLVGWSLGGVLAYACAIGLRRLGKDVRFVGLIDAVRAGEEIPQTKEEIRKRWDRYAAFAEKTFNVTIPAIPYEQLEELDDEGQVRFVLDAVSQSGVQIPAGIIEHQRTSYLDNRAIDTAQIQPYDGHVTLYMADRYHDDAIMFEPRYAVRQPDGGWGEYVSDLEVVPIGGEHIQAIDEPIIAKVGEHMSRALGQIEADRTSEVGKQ
row,Compound,Percent Effect [%]
1,Cc1cnc(N2CCCC3(COCCN(c4nccs4)C3)C2)nc1 (stereo not drawn),-20.9
2,O=C(NCc1ccccc1)c1nnc2ccc(N3CCOCC3)cc2n1,50.8
3,Cc1nnsc1CN1C[C@H]2CC[C@@H]1CN(Cc1ccccn1)C2,2.49
4,Cc1csc2ncc(-c3ccnc(N4CCC[C@@H]4CO)n3)c(=O)n12,27.3
5,O=C1CC(NCc2cnc(N3CCCC3)nc2)CN1c1ccccc1 (stereo not drawn),65.7
6,CCc1nc(N2CCCC(CO)(CCOC)C2)ncc1C (stereo not drawn),-19.2
7,O=C([C@@H]1COC[C@H]2CN(C3CCOCC3)C[C@H]21)N1CCCO1,35.9
8,CCOCCN1CCN([C@@H]2c3ccccc3C3(CCNCC3)[C@H]2O)CC1,82.6
9,CC(NC(=O)N1CCC(CO)CC1)c1csc2ccccc12 (stereo not drawn),53
10,O=C(c1ncccn1)N1C[C@H]2CCC[C@@]2(COCc2ccncc2)C1,-14.6
11,COCC(=O)N1C[C@H]2CNC[C@@]2(C(=O)NCc2cccc3[nH]ccc23)C1,-18.7
12,COc1cc(/C=C/c2ncc(C(=O)O)s2)cc(OC)c1,19.6
13,Cc1ncc(CN2CCCC2)c2cc(C(=O)c3ccc(Br)cc3)oc12,-4.91
14,Cn1cnc2c1C(COCC1CCOCC1)CN(Cc1ccccn1)C2 (stereo not drawn),-19.7
15,Cc1cc(C(=O)NCCN2CCC(C)CC2)nn1C(C)(C)C,-8.5
16,Cc1nnc(C[C@@H]2COC[C@H]3CN(C(=O)c4ccco4)C[C@@H]23)o1,-27.6
17,CCc1n[nH]c(SCC(=O)N2C[C@@H]3CC[C@H](C2)N(CC=C(C)C)C3)n1,4.76
18,O=C(CC(F)(F)F)N1C[C@H]2CN(CC3CC3)C(=O)[C@H]2C1,-30.7
19,COc1ccc2nc(C[C@@H]3C[C@@H](C(C)C)[C@H](CN(C)C)C=C3C)[nH]c2n1,-71.1
20,Cc1noc(C)c1CN1C[C@@H]2CN(C(=O)c3cnccn3)C[C@@H]2C1,-42.1
21,Cc1cc(C(=O)N2C[C@H]3CC[C@@H]2CN(C(=O)c2ccncc2)C3)cs1,-6.64
22,CN1CCN2C[C@@H](CO)[C@H](c3ccccc3)[C@H]2C1,1.92
23,COc1ccc2c(c1)c(-c1nc(N(C)C)ncc1CN)cn2C,-8.95
24,N#Cc1nccnc1N1CCC(CSc2ccccc2)C1 (stereo not drawn),53.9
25,Cc1nnc(N2CC[C@H]3C[C@@H](C(=O)NC4CCCC4)O[C@H]3C2)s1,-27.2
26,CCNC(=O)NCCCn1nc2ccccn2c1=O,0.265
27,O=C([C@@H]1COC[C@H]2CN(C3CCOCC3)C[C@H]21)N1CCCCO1,3.42

row,Compound,Percent Effect [%]
1,CCc1[nH]c2c(CNc3cc(C)nc(NC)n3)cc(C)cc2c1C,5.91
2,CC(C)N1CCO[C@H]2CN(C(=O)c3ccncc3F)C[C@H]21,-27
3,Cc1noc([C@@]23CCO[C@@H]2CCN(Cc2scnc2C)C3)n1,-8.64
4,CC(C)c1nc(CN(C)C2CCN(CCNS(C)(=O)=O)C2)no1 (stereo not drawn),93.5
5,Cc1cnn(CC2CCCN2Cc2cc(=O)n3cc(C)ccc3n2)c1 (stereo not drawn),99.9
6,Cc1nn(C)cc1-c1cc(C(F)F)n2nc(CCC(=O)O)nc2n1,16.4
7,O=C1CC(c2ccc(F)cc2)c2snc(C(=O)O)c2N1 (stereo not drawn),-1.41
8,CC(C)c1cc(N2CCC(N)CC2)n2nccc2n1,61.4
9,CC(C)NC(=O)c1cc2c(nc1N(C)C)CCN(S(=O)(=O)C1CC1)CC2,33.7
10,CC(C)C(=O)N1C[C@H]2CCCN[C@H]2C1,-32.8
11,CCn1cc(-c2cc(-c3cc(CC(=O)O)cs3)nc(N)c2C#N)c(C)n1,-51.8
12,CCS(=O)(=O)N1C[C@H]2CN(c3cnn(C)c3)C(=O)[C@H]2C1,-4.27
13,Cc1nc[nH]c1CN1CCN(C(=O)c2cccs2)[C@H]2CS(=O)(=O)C[C@H]21,-7.55
14,O=c1c(NCCCO)c(N2CCN(c3ccccc3)CC2)c1=O,4.71
15,CCc1cnc(N2C[C@H]3CCCC(N(C)Cc4ccccn4)[C@H]3C2)nc1 (stereo partly drawn),-25
16,Cn1cc(-c2cc(C(F)F)n3nc(CCC(=O)O)nc3n2)cn1,51.2
17,CC(C)=CCN1C[C@H]2CC[C@@H]1CN(C(=O)c1c[nH]c(=O)c(Cl)c1)C2,-3.37
18,O=C(NC1CCCC1)[C@@H]1CN(Cc2nccs2)C[C@H]2OCC[C@H]21,-23.6
19,CCCc1ccc(C(=O)N2CCc3c(nc(C)nc3N(C)C)C2)cc1,6.78
20,O=C(c1ccnnc1)N1CCN2C[C@H](Oc3cccnc3)C[C@H]2C1,-17.2
21,O=C(Nc1nc2c(s1)CN(S(=O)(=O)C1CC1)CC2)c1ccc(Cl)s1,13.8
22,O=C(CC1CC1)N1C[C@H]2CN(CC3CC3)C(=O)[C@H]2C1,-22.1
23,CN(C)S(=O)(=O)c1ccc(-c2nc(C#N)c(NC3CC3)o2)o1,73.3
24,CC(NC(=O)Nc1cccnc1N1CCCC1)c1ccncc1 (stereo not drawn),0.204
25,CC(C)COC1CC2(CCN(C(=O)Cc3ccccn3)CC2)C1,0.268
26,Cn1cnc(-c2nc(C(=O)NCCN3CCCC3)c3ccccn23)c1,18.6
